Records with an inconclusive call do not appear. Entries that show only a call come without a potency. The source made the active and inactive calls. The call rests on the fitted dose curve; in most records, active means well fitted curve in the direction sought with a large enough effect; inconclusive means small, poorly fitted or top-dose-only effect, or another doubt; inactive means no such curve, though single readings can be large; an effect the other way counts as inactive or inconclusive.
Tests used:
[1] = molecular target: Arylsulfatase A (Homo sapiens) (UniProt P15289); assay: qHTS screen for enhancers of Arylsulfatase A (ASA1): LOPAC Validation Assay (AID 720538); further: potency means the concentration at half of the fitted maximal effect
Outline: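 Cell-based enhancement test: residual ASA activity in SV40-transformed I179S patient fibroblasts is measured by pNCS turnover (0.5mM final, 14h, room temperature) following 48h compound incubation; higher fluorescence indicates activation.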

[2] = qHTS for compounds that reverse cellular toxicity of Amyloid beta (A-beta) peptide in yeast: LOPAC Validation Assay (AID 720559)
Outline: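 Here, A-beta-toxic yeast grow with test compounds at 30 C for 48 hr before optical density at 600 nm is recorded; data are normalized against DMSO and the FeCl3-clioquinol control.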

[3] = qHTS for Activators of Parkin Expression: LOPAC Validation Assay (NLuc Reporter) (AID 720572; further: potency means the concentration at half of the fitted maximal effect)
Outline: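 Neuronal line stably carrying a FLuc/NLuc coincidence reporter under the Parkin promoter, seeded 24 h, then dosed in 7-point series for 24 h at 37 C. NLuc luminescence read after FLuc; normalized to DMSO and positive control (100%).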

[4] = qHTS for Activators of Parkin Expression: LOPAC Validation Assay (FLuc Reporter) (AID 720573)
Outline: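 Readout is FLuc luminescence from neuronal reporter cells (Parkin promoter, FLuc plus NLuc) after 24 h compound exposure in dose response. Values normalized to neutral DMSO and positive-control compounds.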

Sequence of Arylsulfatase A (Homo sapiens) (P15289 whole entry, looked up): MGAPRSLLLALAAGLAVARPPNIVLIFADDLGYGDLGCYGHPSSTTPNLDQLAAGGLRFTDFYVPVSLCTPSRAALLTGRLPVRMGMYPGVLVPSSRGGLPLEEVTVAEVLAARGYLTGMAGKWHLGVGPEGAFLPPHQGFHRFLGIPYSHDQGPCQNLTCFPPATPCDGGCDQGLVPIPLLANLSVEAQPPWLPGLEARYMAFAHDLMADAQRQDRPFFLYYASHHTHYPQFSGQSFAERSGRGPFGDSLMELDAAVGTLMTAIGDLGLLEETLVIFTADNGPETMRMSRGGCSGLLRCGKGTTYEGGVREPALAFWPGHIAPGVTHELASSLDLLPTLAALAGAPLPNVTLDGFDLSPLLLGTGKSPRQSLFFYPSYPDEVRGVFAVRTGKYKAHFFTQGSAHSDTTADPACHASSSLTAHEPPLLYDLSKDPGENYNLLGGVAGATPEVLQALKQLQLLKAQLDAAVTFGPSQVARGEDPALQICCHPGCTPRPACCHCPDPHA

CC(N)(Cc1ccc(O)c(O)c1)C(=O)O (stereo unspecified)
Potency [1]: inactive | outcome [2]: inactive | Potency [3]: inactive | Potency [4]: inactive

C[C@@H](NCCc1ccc(O)cc1)[C@@H](O)c1ccc(O)cc1
Potency [1]: inactive | outcome [2]: inactive | Potency [3]: inactive | Potency [4]: inactive

O=[N+]([O-])c1cccc2c(Br)[nH]nc12
Potency [1]: inactive | outcome [2]: inactive | Potency [3]: inactive | Potency [4]: inactive

CNc1cc(NS(=O)(=O)c2ccc(N)cc2)nc(NC)n1
Potency [1]: inactive | outcome [2]: inactive | Potency [3]: inactive | Potency [4]: inactive

CCCn1c(=O)c2[nH]c(C3CCCC3)nc2n(CCC)c1=O
Potency [1]: inactive | outcome [2]: inactive | Potency [3]: inactive | Potency [4]: inactive

C=CCNc1ncnc2ccc(Br)cc12
Potency [1]: inactive | outcome [2]: inactive | Potency [3]: inactive | Potency [4]: inactive

O=C(O)c1cc(=O)cc(C(=O)O)[nH]1
Potency [1]: inactive | outcome [2]: inactive | Potency [3]: inactive | Potency [4]: inactive

C[C@@]1(C2CCCC2)Cc2cc(OCC(=O)O)c(Cl)c(Cl)c2C1=O
Potency [1]: inactive | outcome [2]: inactive | Potency [3]: inactive | Potency [4]: inactive

Cn1c(=O)c2[nH]c(-c3ccc(S(=O)(=O)O)cc3)nc2n(C)c1=O
Potency [1]: inactive | outcome [2]: inactive | Potency [3]: inactive | Potency [4]: inactive

C=C1C(=O)O[C@@H]2[C@H]3O[C@]3(C)CCC=C(C)CC[C@@H]12
Potency [1]: inactive | outcome [2]: inactive | Potency [3]: inactive | Potency [4]: inactive

COc1ccc(CCn2nnnc2C2(c3ccc(C)cc3)CC2)cc1
Potency [1]: inactive | outcome [2]: inactive | Potency [3]: inactive | Potency [4]: inactive

CN1CCC2(CCN3CCc4c(oc5ccccc45)C3C2)N(C)C1=O (stereo unspecified)
Potency [1]: inactive | outcome [2]: inactive | Potency [3]: inactive | Potency [4]: inactive

CCN1C(=O)C=CC1=O
Potency [1]: inactive | outcome [2]: inactive | Potency [3]: inactive | Potency [4]: inactive

NC(N)=N[C@@H](CCC(=O)O)C(=O)O
Potency [1]: inactive | outcome [2]: inactive | Potency [3]: inactive | Potency [4]: inactive

COc1cc(/C=C(\C#N)C(=O)c2ccc(O)c(O)c2)cc(I)c1O
Potency [1]: 21.3 µM (active) | outcome [2]: inactive | Potency [3]: inactive | Potency [4]: inactive

N[C@H](C(=O)O)[C@H]1C[C@@H]1C(=O)O
Potency [1]: inactive | outcome [2]: inactive | Potency [3]: inactive | Potency [4]: inactive

OC[C@H]1O[C@H](n2cnc3c(N[C@H]4CCC[C@@H]4O)ncnc32)[C@H](O)[C@@H]1O
Potency [1]: inactive | outcome [2]: inactive | Potency [3]: inactive | Potency [4]: inactive

COc1ccc(NC(=O)c2ccc(-c3ccc(-c4noc(C)n4)cc3C)cc2)cc1N1CCN(C)CC1
Potency [1]: inactive | outcome [2]: inactive | Potency [3]: 20.6 µM (active) | Potency [4]: inactive

CCCCCC[C@@H]([C@@H](C)O)n1cnc2c(N)ncnc21
Potency [1]: inactive | outcome [2]: inactive | Potency [3]: inactive | Potency [4]: inactive

Cc1cc(Cn2cnc3c2C[C@@H](C(=O)O)N(C(=O)C(c2ccccc2)c2ccccc2)C3)ccc1N
Potency [1]: inactive | outcome [2]: inactive | Potency [3]: inactive | Potency [4]: inactive

Cc1ccc([N+](=O)[O-])cc1S(=O)(=O)N(C)C
Potency [1]: inactive | outcome [2]: inactive | Potency [3]: inactive | Potency [4]: inactive

NCCNS(=O)(=O)c1cccc2c(Cl)cccc12
Potency [1]: inactive | outcome [2]: inactive | Potency [3]: inactive | Potency [4]: inactive

CC[C@H](NC(=O)c1c(C)c(-c2ccccc2)nc2ccccc12)c1ccccc1
Potency [1]: inactive | outcome [2]: inactive | Potency [3]: inactive | Potency [4]: inactive

O=C(O)c1ccccc1Nc1ccccc1
Potency [1]: inactive | outcome [2]: inactive | Potency [3]: inactive | Potency [4]: inactive

C[C@H]1CC2C3CCC4=CC(=O)C=C[C@]4(C)[C@@]3(Cl)[C@@H](O)C[C@]2(C)[C@@]1(O)C(=O)CO (stereo partly specified)
Potency [1]: inactive | outcome [2]: inactive | Potency [3]: inactive | Potency [4]: inactive

CC1CCN(CC[C@H]2CCCN2S(=O)(=O)c2cccc(O)c2)CC1
Potency [1]: inactive | outcome [2]: inactive | Potency [3]: inactive | Potency [4]: inactive

O=C(O)[C@H]1NCCC[C@H]1C(=O)O
Potency [1]: inactive | outcome [2]: inactive | Potency [3]: inactive | Potency [4]: inactive

NC(=O)c1cc[n+](CC2=C(C(=O)O)N3C(=O)[C@@H](NC(=O)[C@@H](c4ccccc4)S(=O)(=O)[O-])[C@H]3SC2)cc1
Potency [1]: inactive | outcome [2]: inactive | Potency [3]: inactive | Potency [4]: inactive

Cc1nc(N=Nc2ccc(C(=O)O)cc2)c(COP(=O)(O)O)c(C=O)c1O
Potency [1]: inactive | outcome [2]: inactive | Potency [3]: inactive | Potency [4]: inactive

NS(=O)(=O)c1cccc2c1c([N+](=O)[O-])cc1nc(O)c(O)nc12
Potency [1]: 10.7 µM (active) | outcome [2]: inactive | Potency [3]: inactive | Potency [4]: inactive

C=CCn1c(=O)c2c(nc(-c3ccc(S(=O)(=O)O)cc3)n2C)n(C)c1=O
Potency [1]: inactive | outcome [2]: inactive | Potency [3]: inactive | Potency [4]: inactive

N[C@@H](CCCC(=O)O)C(=O)O
Potency [1]: inactive | outcome [2]: inactive | Potency [3]: inactive | Potency [4]: inactive

CC(=O)NNC(=O)N1Cc2ccccc2Oc2ccc(Cl)cc21
Potency [1]: inactive | outcome [2]: inactive | Potency [3]: inactive | Potency [4]: inactive

Fc1ccc(CN(C2=NCCN2)c2c(Cl)cccc2Cl)cc1
Potency [1]: inactive | outcome [2]: inactive | Potency [3]: inactive | Potency [4]: inactive

Reference: PubChem BioAssay (NCATS)
